In the library only some 2.4% were active in any assay of this set; here they are far more common.
PLC-beta3 inh: PLC-beta3 (human) inhibition, primary screen | Q01970 | Purified PLC-beta3, fluorogenic substrate, fluorescence | inhibition, % at 12.2 µM | 370,000 tested, 0.18% active; in the data active = inhibition above about 11%;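 note: 0% = median of compound wells on plate and 100% = full blocker control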
UHRF1 MBD2 ctr: blocks human UHRF1 binding to methylated DNA | Q96T88 | UHRF1 binding to methylated oligo, TR-FRET | inhibition, % at 4.4 µM | 370,000 tested, 0.75% active; in the data active = inhibition above about 21%;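 note: UHRF1 SRA domain binding a hemimethylated CpG hairpin DNA probe; 0% = median of test compound wells and 100% = reference inhibitor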
PLC-gamma1 inh: PLC-gamma1 (human) inhibition, primary screen; P19174; AID 720700; inhibition, % at 12.2 µM; 370,000 tested, 0.84% active; purified PLC-gamma1, fluorogenic substrate, fluorescence
LEDGF integ inh: blocks HIV-1 LEDGF/p75-dependent DNA integration | inhibition, % at 3.7 µM | 370,000 tested, 0.64% active | TR-FRET IN-LEDGF/p75 DNA integration, Eu/Cy5 | AID 743269;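 active = inhibition above the screen-wide mean plus 3 SD, cut at about 13% in these data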;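 note: signal is the Cy5 over europium emission ratio at 671 and 618 nm; 0% = plate median of compound wells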
MBD2 DNA inh: inhibitors of human MBD2 binding to methylated oligonucleotide | Q9UBB5 | 370,000 tested, 0.31% active | TR-FRET | AID 686964 | inhibition, % at 4.4 µM; in the data active = inhibition above about 13%
PLCg1 ctr: inhibits human PLC-gamma1 in PLC-beta3 counter-screen; inhibition, % at 12.3 µM; AID 743258; 3,300 tested, 3.1% active; shares compounds with PLC-gamma1 inh; purified PLC-gamma1, fluorogenic substrate, fluorescence
PLCbeta3 conf: human PLC-beta3 inhibition, confirmation | shares compounds with PLC-gamma1 inh | purified PLC-beta3, fluorogenic substrate fluorescence | inhibition, % at 12.3 µM | 3,300 tested, 1% active; in the data active = inhibition above about 11%
The depositor's hits bear a star. Cut-off read from the data, not from the text of the source, unless noted: active = inhibition above about 9.5%; inactive = the rest.

`CC(C)C[C@H]1COc2ccc(Cl)cc2S(=O)(=O)N1Cc1cn(Cc2ccc(C(F)(F)F)cc2)nn1` gave PLC-beta3 inh 3.7, UHRF1 MBD2 ctr -2.0, PLC-gamma1 inh 0.0, LEDGF integ inh -4.2 and MBD2 DNA inh 0.1.
For CCOc1cc(/C=N\NC(=O)Cn2nnc3ccccc32)ccc1O the results were PLC-beta3 inh 3.7, UHRF1 MBD2 ctr 3.2, PLC-gamma1 inh 10.2*, LEDGF integ inh -0.2, MBD2 DNA inh -3.6, PLCg1 ctr 4.5 and PLCbeta3 conf 4.6.
For CN(C)c1ccc(S(=O)(=O)N2CCCCC2)cc1NC(=O)C1CSC2(C)CCC(=O)N12 (stereo not drawn) the results were PLC-beta3 inh -2.3, UHRF1 MBD2 ctr 1.3, PLC-gamma1 inh 2.7, LEDGF integ inh 1.5 and MBD2 DNA inh 0.5.
For Cc1cc2nc(CCN(Cc3cccnc3)C(=S)Nc3ccc(F)cc3)[nH]c2cc1C the results were PLC-beta3 inh 2.1, UHRF1 MBD2 ctr 3.8, PLC-gamma1 inh 12.1*, LEDGF integ inh 1.1, MBD2 DNA inh 0.7, PLCg1 ctr -2.9 and PLCbeta3 conf -6.4.
Screening O=C(O)CCC(=O)OCC1CCCCC1 returned PLC-beta3 inh 3.9, UHRF1 MBD2 ctr -2.2, PLC-gamma1 inh 9.8*, LEDGF integ inh 0.5, MBD2 DNA inh -0.7, PLCg1 ctr -5.5 and PLCbeta3 conf -0.6.
For Nc1nc(-c2ccco2)nn1C(=O)c1ccc(Cl)cc1 the results were PLC-beta3 inh 4.6, UHRF1 MBD2 ctr 3.7, PLC-gamma1 inh 9.8*, LEDGF integ inh -2.7, MBD2 DNA inh -3.6, PLCg1 ctr -6.3 and PLCbeta3 conf -9.1.
For CC12CCC(=O)N1C(C(=O)Nc1cc(S(=O)(=O)N3CCCCCC3)ccc1OCC(F)(F)F)CS2 (stereo not drawn) the results were PLC-beta3 inh -3.1, UHRF1 MBD2 ctr -0.7, PLC-gamma1 inh 11.3*, LEDGF integ inh -9.0, MBD2 DNA inh 5.2, PLCg1 ctr -2.3 and PLCbeta3 conf 2.2.
For COc1cc(/C=N/NC(=O)c2cc[n+]([O-])cc2)ccc1O the results were PLC-beta3 inh 10.3, UHRF1 MBD2 ctr 4.7, PLC-gamma1 inh 16.8*, LEDGF integ inh -1.4, MBD2 DNA inh 1.2, PLCg1 ctr 2.9 and PLCbeta3 conf 1.8.
Screening COC(=O)[C@]12C[C@H](CC(=O)N3CCC(c4ccccc4)CC3)C(=O)N(CCc3ccc(OC)c(OC)c3)C1=C[C@H](C(C)C)O[C@@H]2C1CC1 returned PLC-beta3 inh -2.3, UHRF1 MBD2 ctr 2.7, PLC-gamma1 inh 1.1, LEDGF integ inh -1.6 and MBD2 DNA inh 3.9.
For O=S1(=O)c2ccc(N3CCSCC3)cc2Oc2ccccc2CN1Cc1cn(Cc2ccc(Cl)cc2)nn1 the results were PLC-beta3 inh -6.2, UHRF1 MBD2 ctr 0.0, PLC-gamma1 inh -1.0, LEDGF integ inh -1.1 and MBD2 DNA inh 3.4.
For CCN(C(=O)c1cccc2c1-c1ccccc1C2=O)c1ccccc1 the results were PLC-beta3 inh -2.8, UHRF1 MBD2 ctr 1.9, PLC-gamma1 inh -2.8, LEDGF integ inh 0.6 and MBD2 DNA inh 2.8.
`CN1CCN(S(=O)(=O)c2cccc(C(=O)Oc3ccc(Br)cc3F)c2)CC1` gave PLC-beta3 inh -0.2, UHRF1 MBD2 ctr -1.9, PLC-gamma1 inh 10.6*, LEDGF integ inh 5.4, MBD2 DNA inh -4.6, PLCg1 ctr -3.5 and PLCbeta3 conf -0.9.
For N#Cc1cccc(-c2ccccc2C(=O)NC2CCCCN(Cc3ccc(Cl)cc3)C2=O)c1 (stereo not drawn) the results were PLC-beta3 inh -0.2, UHRF1 MBD2 ctr 1.9, PLC-gamma1 inh -0.2, LEDGF integ inh -0.4 and MBD2 DNA inh 3.5.
`CCn1cc(CN2CCC(n3nccc3NC(=O)CCc3ccccc3)CC2)cn1` gave PLC-beta3 inh -11.7, UHRF1 MBD2 ctr 1.5, PLC-gamma1 inh 3.0, LEDGF integ inh 0.9 and MBD2 DNA inh -3.3.
Cc1ccc(C2OC(=O)c3ccccc32)cc1 (stereo not drawn) was read as PLC-beta3 inh 3.1, UHRF1 MBD2 ctr 9.6, PLC-gamma1 inh 9.6*, LEDGF integ inh 3.5, MBD2 DNA inh -2.4, PLCg1 ctr -1.9 and PLCbeta3 conf -0.4.
